Experimental data: paper PMC4336329 (PLoS ONE, 2015)
About 14,000 (4.5%) of roughly 310,000 compounds showed an effect of 50% or more. The effect is printed as a negative number. This is one part of a sample in which strong results are shown more often than they occur.

Biological target: human ether-à-go-go-related gene (hERG) potassium channel (human, UniProt Q12809)
Assay: primary screen, population patch clamp on CHO cells stably expressing hERG; higher = less effect of the substance
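Also: peak tail current of the secondary pulse compared with the same well before compound.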

Sequence of human ether-à-go-go-related gene (hERG) potassium channel (Q12809 whole entry, looked up): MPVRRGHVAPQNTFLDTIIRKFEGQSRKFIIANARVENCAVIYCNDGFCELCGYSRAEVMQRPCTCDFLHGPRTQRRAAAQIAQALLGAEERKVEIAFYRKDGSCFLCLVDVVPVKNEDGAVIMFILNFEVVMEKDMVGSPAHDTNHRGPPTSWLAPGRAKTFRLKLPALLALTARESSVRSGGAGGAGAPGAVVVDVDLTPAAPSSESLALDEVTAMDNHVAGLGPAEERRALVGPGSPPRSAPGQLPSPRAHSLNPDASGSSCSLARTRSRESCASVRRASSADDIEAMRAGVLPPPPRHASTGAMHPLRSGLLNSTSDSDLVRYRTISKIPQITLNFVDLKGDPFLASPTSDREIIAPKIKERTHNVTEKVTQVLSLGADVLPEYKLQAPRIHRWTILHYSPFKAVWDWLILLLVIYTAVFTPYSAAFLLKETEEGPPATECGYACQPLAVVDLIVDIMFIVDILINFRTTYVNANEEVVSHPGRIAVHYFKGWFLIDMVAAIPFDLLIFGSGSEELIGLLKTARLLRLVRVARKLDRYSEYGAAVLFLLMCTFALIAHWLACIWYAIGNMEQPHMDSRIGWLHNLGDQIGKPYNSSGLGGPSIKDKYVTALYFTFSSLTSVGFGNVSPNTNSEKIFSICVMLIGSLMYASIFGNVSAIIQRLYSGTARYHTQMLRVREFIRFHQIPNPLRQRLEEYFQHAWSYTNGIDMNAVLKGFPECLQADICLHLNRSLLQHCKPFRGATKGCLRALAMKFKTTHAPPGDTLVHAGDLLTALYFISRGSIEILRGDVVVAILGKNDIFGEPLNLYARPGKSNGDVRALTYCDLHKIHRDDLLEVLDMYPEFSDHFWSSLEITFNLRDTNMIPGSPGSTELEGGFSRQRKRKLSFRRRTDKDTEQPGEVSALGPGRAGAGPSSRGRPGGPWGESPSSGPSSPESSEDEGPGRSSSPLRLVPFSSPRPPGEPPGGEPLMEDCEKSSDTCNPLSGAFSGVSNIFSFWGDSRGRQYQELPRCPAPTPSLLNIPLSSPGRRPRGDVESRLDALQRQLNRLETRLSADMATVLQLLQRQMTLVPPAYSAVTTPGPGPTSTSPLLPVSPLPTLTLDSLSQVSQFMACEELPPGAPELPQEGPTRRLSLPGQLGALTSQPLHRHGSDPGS

Structure (SMILES) | hERG current change (%, negative = inhibition) at 10uM [%]
N#Cc1ccc(S(=O)(=O)N2CCN(CC(=O)Nc3ccccc3C(=O)NC3CC3)CC2)cc1 | -73.9
CCN1CCN(C(=O)c2ccc(Cl)c(S(=O)(=O)N3CCCCC3)c2)CC1 | -69.8
Nc1nc(NCCOCCO)nc(NCc2ccccc2)c1[N+](=O)[O-] | -1.49
CCOC(=O)c1ccc(NC(=O)C2CC(=O)N(c3ccc4c(c3)OCCO4)C2)cc1 (stereo not drawn) | 10.7
CC1(CCC(=O)N2CCCC(N3CCN(c4cccc(C(F)(F)F)c4)CC3)C2)CC1 (stereo not drawn) | -61.5
CCOCCCN(C(=O)c1snc(C(N)=O)c1N)C(C(=O)NC(C)(C)C)c1ccc(Cl)cc1 (stereo not drawn) | -33.1
Cc1ccc(N(C(=O)c2cccs2)C2C=CS(=O)(=O)C2)cc1 (stereo not drawn) | -24.4
Cc1cc([N+](=O)[O-])nn1CCCC(=O)N1CCN(c2ccc(F)cc2)CC1 | -53.2
CCOC(=O)C1CCN(C(=O)CN(c2ccc3c(c2)OCCO3)S(C)(=O)=O)CC1 | -4.03
COc1ccc(S(=O)(=O)NCC2CCCN(C(=O)c3ccccc3)C2)cc1 (stereo not drawn) | 8.3
COc1ccc(CN2CCN(CCC(C)C)C(CCO)C2)cc1Cn1cccn1 (stereo not drawn) | -48.1
CC(=O)N1CCN(Cc2nc3cc(NC(=O)c4cccs4)ccc3n2C)CC1 | 13.8
Cc1c(NC(=O)/C(C#N)=C/c2ccc(-c3ccc(Cl)cc3)o2)c(=O)n(-c2ccccc2)n1C | -41.5
C[C@H]1CCC(=O)N([C@H](COc2ccccc2)Cc2ccccc2)CC1 | -42.7
COCCN(C(=O)CC1C(=O)NCCN1Cc1ccc(-c2ccccc2)cc1)C(C)C (stereo not drawn) | 1
Cc1ccc(NC(=O)CCc2nnc3ccc(NCc4ccco4)nn23)cc1 | -2.39
O=C1c2ccccc2S(=O)(=O)N1CCOc1ccc(F)cc1 | -27.6
COc1cc(OC)cc(C(=O)NC(C(=O)Nc2ccc3c(c2)CCC3)C(C)C)c1 (stereo not drawn) | -1.96
CC(CCc1ccccc1)NC(=O)CCC1CCCC1 (stereo not drawn) | -24.5
C=CCN1C(=O)C(C)(C)N(C(=O)c2cccc([N+](=O)[O-])c2)c2ccccc21 | -16.4
COc1ccc(CSc2ccc(-c3nc4ccccn4c3NCc3ccccc3)cc2OC)cc1.O=C(O)C(F)(F)F | 8.68
CCN1CCN(c2oc(-c3ccc([N+](=O)[O-])cc3)nc2C#N)CC1 | -53.1
Cc1cc(C)cc(NC(=O)CSc2nc3[nH]ncc3c(=O)[nH]2)c1 | 11.8
Cl.O=C1c2cccc3cccc(c23)C(=O)N1CC1CCN(CC(O)COCc2ccc3c(c2)OCO3)CC1 (stereo not drawn) | -75.3
COC(=O)C1CCN(c2ccc([N+](=O)[O-])cc2[N+](=O)[O-])CC1 | -0.88
CC(C)N(CCNC(=O)COc1ccc2oc3c(c2c1)CCCC3)C(C)C | -73.3
NC(=O)CSc1nnc(-c2ccncc2)n1-c1ccc(Cl)cc1 | -21.5

Structure (SMILES) | hERG current change (%, negative = inhibition) at 10uM [%]
CCCn1c2ccccc2c2nnc(SCCN3CCOCC3)nc21 | -9.15
CC(=O)Nc1cccc(C(=O)NCC2(N3CCCCC3)CCCCC2)c1 | 19.4
CC(NC(=O)CCc1nc2cc(S(=O)(=O)N3CCOCC3)ccc2n1C)c1ccc(S(N)(=O)=O)cc1 (stereo not drawn) | -57.9
Cc1ccc2c(c1)N(C(=O)CCC(=O)NCCCN1CCOCC1)CC(C)O2 (stereo not drawn) | -13.5
O=C(O)Cc1ccc(NC(=O)c2ccc3c(c2)C(=O)N(CC2CCCO2)C3=O)cc1 (stereo not drawn) | 12.6
O=C(CN1C(=O)NC2(CCCC2)C1=O)OCc1ccc(Cl)cc1Cl | -20.9
Cc1ccccc1C(=O)NC1CCN(CC(=O)Nc2ccccc2Cl)CC1 | -14.4
COc1ccc(CNCc2ccncc2)c(OC)c1.Cl | -0.685
O=C1CN(C(=O)c2cccc([N+](=O)[O-])c2)CC(=O)N1 | 13.4
Cc1ccc(C)c(NC(=O)CCNS(=O)(=O)c2ccc3[nH]c(=O)oc3c2)c1 | 11.4
c1cncc(-c2ccnc3ncnn23)c1 | -4.79
Nc1ccc(Oc2ccc([N+](=O)[O-])cc2[N+](=O)[O-])cc1 | -37.7
COc1ccc(Cl)cc1NC(=O)CN(C)CC(=O)Nc1cc(OC)c(OC)c(OC)c1 | -8.72
NC(=S)N/N=C1\CC(n2nnn(-c3cccc(Cl)c3)c2=S)C2COC1O2 (stereo not drawn) | -26.8
COc1ccc(Cl)cc1C(=O)CSc1nnnn1C1CCCCC1 | -4.88
Cc1cc(C(=O)NCc2ccc3c(c2)OCO3)n(-c2ccccc2)n1 | -14.8
CCOC(=O)N1CCN(c2ccc(Cl)c(Cl)c2)CC1 | -11.1
O=C(N/N=C/c1cccc([N+](=O)[O-])c1)C(=O)N1CCCCCC1 | -52.5
O=C(CSc1nnc(CNC(=O)c2cccs2)o1)Nc1cccc(F)c1 | 4.85
Cc1ccc(CN2CCC(C(=O)Nc3cccc(-c4cccc(F)c4)c3)CC2)o1 | -69.1
Cc1ccccc1Nc1nc(NCc2ccco2)c2ccccc2n1.Cl | -63.6
NC(=O)c1ccc(NC(=O)CSc2nnc(-c3ccncc3)n2Cc2ccco2)cc1 | 2.42
CC(=O)Nc1ccc(N2C(=O)CSC2c2ccc([N+](=O)[O-])cc2)cc1 (stereo not drawn) | -11.3
CC(C)C(=O)Nc1cccc(NC(=S)NC(=O)c2ccccc2Cl)c1 | -9.02
COc1ccccc1NC(=O)C(=O)N(c1cccnc1)C(C(=O)NC(C)(C)C)c1ccccc1 (stereo not drawn) | 18.7
CCOC(=O)/C(=C\c1c[nH]c2ccccc12)NC(C)=O | 0.157
Cc1cc(C)nc(N(C#N)Cc2ccc(Br)cc2)n1 | 4.33
